PubChem BioAssay (Tox21)
Where “and” joins values, the source holds several entries; their conditions need not be identical. Equal entries are not always repeated. Records with an inconclusive call do not appear. Where a call stands in place of a potency, no number is given. The source holds several records for some structures; these can differ, active in one and inactive in another. Calls of active or inactive are those of the source. Unless noted, calls follow the shape of the dose curve; as a rule, active = well fitted curve in the direction sought with a large enough effect in the repeat runs; inconclusive = weak or mixed curves; inactive = no such curve, though single readings can be large; an effect the other way counts as inactive or inconclusive.

Tests used:
[1] = qHTS assay to identify small molecule antagonists of the thyroid receptor (TR) signaling pathway - cell viability counter screen (AID 743064); also: nearly all actives have a fitted effect of over 50% in size; also: potency is read from the fitted curve at half-maximal effect
In short: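 CellTiter-Fluor readout, 30 min at 37 °C/5% CO2, following 23.5 h incubation of GH3.TRE-Luc cells with test compound and 1 nM T3 (final).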

[2] = qHTS assay to identify small molecule antagonists of the thyroid receptor (TR) signaling pathway (AID 743065); also: series mostly up to about 70 µM; nearly all actives have a fitted effect of over 55% in size
In short: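 GH3.TRE-Luc rat pituitary cells carrying two TR response elements driving luciferase were plated for 4 h, given compound plus 1 nM T3 (final), and incubated 23.5 h at 37 C. ONE-Glo luminescence measured reporter inhibition; CellTiter-Fluor fluorescence tracked cytotoxicity.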

[3] = tested on: thyroid hormone receptor (rat, GH3 cells); experiment: qHTS assay to identify small molecule agonists of the thyroid receptor (TR) signaling pathway (AID 743066; calls by dose curve)
[4] = biological target: Estrogen receptor (Homo sapiens) (UniProt P03372); experiment: qHTS assay to identify small molecule antagonists of the estrogen receptor alpha (ER-alpha) signaling pathway (AID 743069; active = well fitted curve in the direction sought with a large enough effect in the signal ratio in the repeat runs, not every such curve was filed as active; the % refers to the signal ratio)
In short: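 A 17beta-estradiol challenge was applied right after compound transfer to ER-alpha-UAS-bla HEK293 cells previously kept in charcoal-stripped serum. Plates stood 18 hr at 37C and 5% CO2; fluorescence was read following 2 hr FRET substrate loading at room temperature.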

[5] = qHTS assay to identify small molecule antagonists of the estrogen receptor alpha (ER-alpha) signaling pathway - cell viability counter screen (AID 743074; calls by dose curve;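 also: HEK293 cells carrying ER-alpha-UAS-bla reporter stimulated with 17beta-estradiol; nearly all actives have a fitted effect of over 45% in size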)
[6] = biological target: Estrogen receptor (Homo sapiens) (UniProt P03372); experiment: qHTS assay to identify small molecule agonists of the estrogen receptor alpha (ER-alpha) signaling pathway (AID 743075; calls by dose curve;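 also: HEK293 GripTite cells with ER-alpha and UAS-driven beta-lactamase reporter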; also: potency is read from the fitted curve at half-maximal effect)
[7] = biological target: Estrogen receptor (Homo sapiens) (UniProt P03372); experiment: qHTS assay to identify small molecule agonists of the estrogen receptor alpha (ER-alpha) signaling pathway using the BG1 cell line (AID 743079); also: nearly all actives have a fitted effect of over 20% in size; also: potency is read from the fitted curve at half-maximal effect
[8] = qHTS assay to identify small molecule antagonists of the estrogen receptor alpha (ER-alpha) signaling pathway using the BG1 cell line (AID 743080; calls by dose curve;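 also: BG1 cells stimulated with 17beta-estradiol alongside compound; series mostly up to about 70 µM; nearly all actives have a fitted effect of over 25% in size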)
In short: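 Readout is ONE-Glo luminescence, taken 30 min at room temperature after reagent addition, preceded by a CellTiter-Fluor viability read; BG1-Luc-4E2 cells had received compound and 17beta-estradiol for 21.5 h at 37 C.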

[9] = qHTS assay to identify small molecule antagonists of the estrogen receptor alpha (ER-alpha) signaling pathway using the BG1 cell line - cell viability counter screen (AID 743081);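 also: compound given together with 17beta-estradiol as the ER stimulus; nearly all actives have a fitted effect of over 45% in size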; also: potency is read from the fitted curve at half-maximal effect
Aromatase (Homo sapiens) = Aromatase (Homo sapiens) (UniProt P11511); experiment: qHTS assay to identify aromatase inhibitors (AID 743083); also: series mostly up to about 70 µM; nearly all actives have a fitted effect of over 55% in size
Sequence of Aromatase (Homo sapiens) (P11511 whole entry, looked up): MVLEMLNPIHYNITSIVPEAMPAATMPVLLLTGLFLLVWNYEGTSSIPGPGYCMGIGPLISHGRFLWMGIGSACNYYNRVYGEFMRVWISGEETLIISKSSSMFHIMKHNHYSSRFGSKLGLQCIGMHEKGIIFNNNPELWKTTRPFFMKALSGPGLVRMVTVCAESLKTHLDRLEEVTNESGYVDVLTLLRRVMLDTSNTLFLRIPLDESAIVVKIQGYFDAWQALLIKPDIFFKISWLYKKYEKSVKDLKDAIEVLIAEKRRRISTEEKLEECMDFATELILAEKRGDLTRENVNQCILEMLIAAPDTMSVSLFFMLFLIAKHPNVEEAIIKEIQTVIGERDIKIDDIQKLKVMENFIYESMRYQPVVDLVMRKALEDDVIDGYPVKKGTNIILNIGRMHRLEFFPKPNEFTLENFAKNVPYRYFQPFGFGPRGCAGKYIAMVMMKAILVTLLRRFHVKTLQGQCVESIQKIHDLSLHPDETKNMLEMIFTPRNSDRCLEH

Sequence of Estrogen receptor (Homo sapiens) (P03372 whole entry, looked up): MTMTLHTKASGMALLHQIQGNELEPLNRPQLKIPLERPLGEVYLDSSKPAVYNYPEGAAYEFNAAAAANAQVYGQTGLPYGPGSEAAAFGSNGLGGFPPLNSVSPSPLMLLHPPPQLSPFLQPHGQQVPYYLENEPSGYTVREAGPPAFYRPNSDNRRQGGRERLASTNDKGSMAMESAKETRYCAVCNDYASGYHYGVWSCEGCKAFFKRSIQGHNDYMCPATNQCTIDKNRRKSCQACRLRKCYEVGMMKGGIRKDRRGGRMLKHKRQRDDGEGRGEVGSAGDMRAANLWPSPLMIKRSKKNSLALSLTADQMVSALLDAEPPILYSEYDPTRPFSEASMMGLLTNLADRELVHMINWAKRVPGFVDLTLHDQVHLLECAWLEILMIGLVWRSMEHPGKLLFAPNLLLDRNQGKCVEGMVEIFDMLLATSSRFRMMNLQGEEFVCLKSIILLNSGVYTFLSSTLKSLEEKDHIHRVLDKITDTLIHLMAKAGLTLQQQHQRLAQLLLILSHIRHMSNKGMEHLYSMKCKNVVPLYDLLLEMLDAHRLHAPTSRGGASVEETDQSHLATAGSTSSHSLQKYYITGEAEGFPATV

| SMILES | Potency [1] | Potency [2] | outcome [3] | Potency [4] | outcome [5] | Potency [6] | Potency [7] | outcome [8] | Potency [9] | Potency (Aromatase (Homo sapiens)) |
| --- | --- | --- | --- | --- | --- | --- | --- | --- | --- | --- |
| CC(C)CC(C)O (stereo not given) | inactive | inactive | inactive | inactive | inactive | inactive | inactive | inactive | inactive | inactive |
| CNC(=S)N(C)C | inactive | inactive | inactive | inactive | inactive | inactive | inactive | inactive | inactive | inactive |
| COCCCN | inactive | inactive | inactive | inactive | inactive | inactive | inactive | inactive | inactive | inactive |
| CCO[Si](CCC#N)(OCC)OCC | inactive | inactive | inactive | inactive | inactive | inactive | inactive | inactive | inactive | inactive |
| CC(=O)CC(C)(C)O | inactive | inactive | inactive | inactive | inactive | inactive | inactive | inactive | inactive | inactive |
| COc1ccc([N+](=O)[O-])cc1N | inactive | inactive | inactive | inactive | inactive | inactive | inactive | inactive | inactive | inactive |
| CC(=O)CCC=C(C)C | inactive | inactive | inactive | inactive | inactive | inactive | inactive | inactive | inactive | inactive |
| C=CC(C)CCCC(C)(C)O (stereo not given) | inactive | inactive | inactive | inactive | inactive | inactive | inactive | inactive | inactive | inactive |
| CCCCCCCC=O | inactive | inactive | inactive | inactive | inactive | inactive | inactive | inactive | inactive | inactive |
| O=C1CCCC1 | inactive | inactive | inactive | inactive | inactive | inactive | inactive | inactive | inactive | inactive |
| CCCCCCC=O | inactive | inactive | inactive | inactive | inactive | inactive | inactive | inactive | inactive | inactive |
| CC(C)c1cccc(C(C)C)c1 | inactive | inactive | inactive | inactive | inactive | inactive | inactive | inactive | inactive | inactive |
| CC(=O)OCc1ccccc1 | inactive | inactive | inactive | inactive | inactive | inactive | inactive | inactive | inactive | inactive |
| O=S(=O)(O)c1ccc(N=Nc2c(O)ccc3cc(S(=O)(=O)O)ccc23)cc1 | 30.8 µM (active) and 27.3 µM (active) | inactive | inactive | inactive | inactive | inactive | inactive | inactive | 27.4 µM (active) and 27.3 µM (active) | inactive |
| O=C(O)c1ccccc1C(=O)O | inactive | inactive | inactive | inactive | inactive | inactive | inactive | inactive | inactive | inactive |
| CC1(C)CC(N)CC(C)(CN)C1 (stereo not given) | inactive | inactive | inactive | inactive | inactive | inactive | inactive | inactive | inactive | inactive |
| O=C(OCC1CCC2OC2C1)C1CCC2OC2C1 (stereo not given) | inactive | inactive | inactive | inactive | inactive | inactive | inactive | inactive | inactive | inactive |
| CC(C)(Oc1ccc(CCNC(=O)c2ccc(Cl)cc2)cc1)C(=O)O | inactive | inactive | inactive | inactive | inactive | inactive | inactive | inactive | inactive | inactive |
| CC(CCO)CC(C)(C)C (stereo not given) | inactive | inactive | inactive | inactive | inactive | inactive | inactive | inactive | inactive | inactive |
| Brc1ccc(Br)c(Br)c1 | inactive | inactive | inactive | inactive | inactive | inactive | inactive | inactive | inactive | inactive |
| C[Si]1(C)O[Si](C)(C)O[Si](C)(C)O[Si](C)(C)O1 | inactive | inactive | inactive | inactive | inactive | inactive | inactive | inactive | inactive | inactive |
| Cc1ccc([N+](=O)[O-])cc1S(=O)(=O)O | inactive | inactive | inactive | inactive | inactive | inactive | inactive | inactive | inactive | inactive |
| CC(=O)Oc1ccc(C)cc1 | inactive | inactive | inactive | inactive | inactive | inactive | inactive | inactive | inactive | inactive |
| CCCCCC(=O)O | inactive | inactive | inactive | inactive | inactive | inactive | inactive | inactive | inactive | inactive |

| SMILES | Potency [1] | Potency [2] | outcome [3] | Potency [4] | outcome [5] | Potency [6] | Potency [7] | outcome [8] | Potency [9] | Potency (Aromatase (Homo sapiens)) |
| --- | --- | --- | --- | --- | --- | --- | --- | --- | --- | --- |
| CC(C)(C)c1cc(Cc2cc(C(C)(C)C)c(O)c(C(C)(C)C)c2)cc(C(C)(C)C)c1O | inactive | inactive | inactive | inactive | inactive | inactive | inactive | inactive | inactive | inactive |
| OC1C(O)C(O)C(O)C(O)C1O (stereo not given) | inactive | inactive | inactive | inactive | inactive | inactive | inactive | inactive | inactive | inactive |
| O=C(O)c1ccc(S(=O)(=O)N(Cl)Cl)cc1 | inactive | inactive | inactive | inactive | inactive | inactive | inactive | inactive | inactive | inactive |
| CC1(C)S[C@@H]2[C@H](NC(=O)COc3ccccc3)C(=O)N2[C@H]1C(=O)O | inactive | inactive | inactive | inactive | inactive | inactive | inactive | inactive | inactive | inactive |
| CCCCC(C=O)CC (stereo not given) | inactive | inactive | inactive | inactive | inactive | inactive | inactive | inactive | inactive | inactive |
| OCc1ccccc1 | inactive | inactive | inactive | inactive | inactive | inactive | inactive | inactive | inactive | inactive |
| Cc1ccc(S(=O)(=O)N=C=O)cc1 | inactive | inactive | inactive | inactive | inactive | inactive | inactive | inactive | inactive | inactive |
| CSc1ccc(Cl)cc1 | inactive | inactive | inactive | inactive | inactive | inactive | inactive | inactive | inactive | inactive |
| CN(C)c1ccc(O)c2c1C[C@H]1C[C@H]3[C@H](N(C)C)C(=O)C(C(N)=O)=C(O)[C@@]3(O)C(=O)C1=C2O | inactive | inactive | inactive | inactive | inactive | inactive | inactive | inactive | inactive | inactive |
| Nc1nc(N)nc(-c2ccccc2)n1 | inactive | inactive | inactive | inactive | inactive | inactive | inactive and 34.4 µM (active) | inactive | inactive | inactive |
| CC(=O)OCc1ccco1 | inactive | inactive | inactive | inactive | inactive | inactive | inactive | inactive | inactive | inactive |
| Cc1ccc2ncccc2c1 | inactive | inactive | inactive | inactive | inactive | inactive | inactive | inactive | inactive | inactive |
| C=CCCCCCCCCC(=O)O | inactive | inactive | inactive | inactive | inactive | inactive | inactive | inactive | inactive | inactive |
| CNC(=O)Oc1ccc2c(c1)[C@]1(C)CCN(C)[C@@H]1N2C | inactive | inactive | inactive | inactive | inactive | inactive | inactive | inactive | inactive | inactive |
| C=C(C)C(=O)OCC(C)C | inactive | inactive | inactive | inactive | inactive | inactive | inactive | inactive | inactive | inactive |
| CCc1ccccc1CC | inactive | inactive | inactive | inactive | inactive | inactive | inactive | inactive | inactive | inactive |
| C=C(C)CNCC | inactive | inactive | inactive |  | inactive |  |  |  | inactive | inactive |
| CC(=O)OCCOC(C)=O | inactive | inactive | inactive | inactive | inactive | inactive | inactive | inactive | inactive | inactive |
| O=c1[nH]cnc2[nH]ncc12 | inactive | inactive | inactive | inactive | inactive | inactive | inactive | inactive | inactive | inactive |
| C[C@]12CC[C@@H]3c4ccc(O)cc4CC[C@H]3[C@@H]1C[C@@H](O)[C@@H]2O | inactive | inactive | inactive |  | inactive |  |  |  | inactive | inactive |
| C=CC(=O)OCCC(=O)O | inactive | inactive | inactive | inactive | inactive | inactive | inactive |  | inactive | inactive |
| NCCN1CCNCC1 | inactive | inactive | inactive | inactive |  | inactive | inactive | inactive | inactive | inactive |
| O=C(O)c1cc2ccccc2cc1O | inactive | inactive | inactive | inactive | inactive | inactive and 49 µM [activator] (active) | 54.1 µM (active) and 48.6 µM (active) | inactive | inactive | inactive |
